Test results reported in the OligoGym collection.

molecular target: EPHX2; assay: pooled miR-30 sensor sort-seq; sequence = guide strand; conditions: shRNA
Also: reference of the scale not given here.

Row | Sequence | sensor-assay potency score (higher = more potent)
1 | TAGAACTGGATTTCCTCCTCAG | 0.253
2 | TTTCTGGAAAGCATCATTCAGA | -0.533
3 | TTCTTTTATGGAGAAATTCTTG | -0.837
4 | TTTCTGGCTGAAATCGCCTTGT | -0.617

molecular target: ERCC2; assay: as above; conditions: shRNA

Row | Sequence | sensor-assay potency score (higher = more potent)
5 | TTCCCATCGACGTCCTTCCCAA | -0.665
6 | TCGTCTGTCTCTTTGATCCTGA | -0.221
7 | TAGCTATAAACCACCACATTGG | -1.42
8 | TCGAAGCTCTTCAATCACCTTC | 0.181
9 | TGTAGGAGAACTGCTCGGGGTA | -0.658
10 | TGGAAGTCCAGGATCTTGGGGT | 0.059
11 | TCAATCTCTGGCACAGTTCTTG | 0.0123
12 | TTTGATCCTGAGCACCGTCTTC | -1.12
13 | TATCGAGCAAGGAAGTATGGGC | 0.161
14 | TCGATGATGATGGTGAAGCCTT | -1.27
15 | TTGAGCTCCCGCATGTAGGAGA | -0.477
16 | TGACAGACTGGAAACGCTCAAA | -0.97
17 | TCAAATTCCTCATAGAATCGGC | -0.0111
18 | TCTGGCACAGTTCTTGAGCAGT | -0.9
19 | TTAGCAAGGAGGGTGAGCGGGG | -1.04
20 | TTGAGCAACTTTCGAAGCTCTT | -0.541
21 | TGAATACACAAGTTTTTGCGGG | 0.0838
22 | TTGAGCAGTAGATGAGTTTGGT | 0.18
23 | TTCAGCACAGAATCTGAGGGGC | 0.408
24 | AACAGGGATACTGTCTTCCCGG | -1.06
25 | ATTCTCACGAATCTGGAACTGG | -0.416
26 | TAGAAGTTGAGCAACTTTCGAA | 0.118
27 | TTGGGGTAGATGTCCAGCGGGG | -1.14
28 | TTGCGCTGGATGCACACGCGCT | -1.42

molecular target: ERCC8; assay: as above; conditions: shRNA

Row | Sequence | sensor-assay potency score (higher = more potent)
29 | TTGAAAAAAACACAGTCTCATT | -1.3
30 | TAACTTTCCCATTATGAGCAGT | -0.724
31 | TAGCTGTCAGGAATAGACCATA | -0.945
32 | TTTGACTGAAATACACAGCAGT | 0.0965
33 | TTGACTGAAATACACAGCAGTC | -0.992
34 | TCTTTCAACATCTCTGTCTTTA | 0.0508
35 | TTGTAATGTATTTGTATCCCAT | -0.441
36 | TTGTAGTCTCATCATCATCAGG | -1.16
37 | TATAGTTCATAAAATCTGCTGA | 0.347
38 | TTTCTTGTCTGTGACCCTGTAG | -0.264
39 | TTGTTGTAGTCTCATCATCATC | -1.65
40 | TAAACTATACAGAAGTCTGTTT | -0.703
